SENP6 block: SENP6 protease inhibitors, primary screen, biochemical, luminescence, uHTS; 330,000 tested, 1.8% active; Recombinant SENP6 catalytic domain, aminoluciferin luminescence; AID 2599, 2010; Sentrin-specific protease 6 (Homo sapiens), Q9GZR1; inhibition, % at 10 µM;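 active = inhibition above about 50% at the single tested dose, limit read from the data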
SENP8 block-1: human SENP8 protease inhibitors, primary screen, biochemical, fluorescence, Nedd8 protein substrate, uHTS | recombinant SENP8 | inhibition, % at 20 µM | 360,000 tested, 0.64% active | Sentrin-specific protease 8 (Homo sapiens), Q96LD8; in the data active = inhibition mostly above about 40%, no sharp cut-off; inactive = mostly below about 27%
Target sequence (Q96LD8 whole entry, looked up): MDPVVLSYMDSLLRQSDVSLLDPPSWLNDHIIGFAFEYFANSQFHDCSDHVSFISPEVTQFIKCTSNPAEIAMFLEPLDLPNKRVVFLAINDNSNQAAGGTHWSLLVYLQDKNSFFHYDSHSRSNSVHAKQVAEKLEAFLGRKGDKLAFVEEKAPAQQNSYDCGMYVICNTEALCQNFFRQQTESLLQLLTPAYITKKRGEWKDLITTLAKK
HSP90 refold inh: HSP90 inhibitors, primary screen, cell lysate, luminescence; Rabbit reticulocyte lysate, luciferase refolding luminescence, 3 h; inhibition, % at 5.6 µM; 290,000 tested, 0.91% active; AID 1789, 2009;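 active = inhibition above the screen-wide mean plus 3 SD, computed separately per campaign, cut at about 16% in these data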;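 note: inhibitors lower the luminescence because luciferase stays unfolded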
SENP8 block-2: SENP8 protease inhibitors, primary screen, biochemical, luminescence; Sentrin-specific protease 8 (Homo sapiens), Q96LD8; purified SENP8, Z-RLRGG-aminoluciferin cleavage; inhibition, % at 10 µM; 330,000 tested, 1.2% active; in the data active = inhibition above about 50%
SENP7 inh: SENP7 protease inhibitors, primary screen, biochemical, luminescence, uHTS; 330,000 tested, 1.5% active; recombinant SENP7, Z-RLRGG-aminoluciferin luminescence, 40 min; AID 434973, 2010; inhibition, % at 5 µM; Sentrin-specific protease 7 (Homo sapiens), Q9BQF6;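 active = inhibition above about 50% at the single test dose, limit read from the data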
SENP8 conf: SENP8 protease inhibitors, retest, confirmation, biochemical, luminescence, single concentration; shares compounds with SENP7 inh; Recombinant SENP8, Z-RLRGG-aminoluciferin luminescence, 60 min; inhibition, % at 12.5 µM; 6,200 tested, 40% active; AID 488912, 2010;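 active = mean inhibition across replicates above about 50%, limit read from the data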
SENP6 confirm: SENP6 protease inhibitors, confirmation, biochemical, luminescence, single concentration; 6,200 tested, 58% active; recombinant SENP6, Z-RLRGG-aminoluciferin luminescence; shares compounds with SENP7 inh; inhibition, % at 12.5 µM
SENP7 conf: SENP7 protease inhibitors, retest, confirmation, biochemical, luminescence, single concentration; shares compounds with SENP7 inh; recombinant SENP7, Z-RLRGG-aminoluciferin luminescence, 40 min; inhibition, % at 12.5 µM; 6,200 tested, 69% active
Casp3 SENP sel: caspase-3 protease inhibitors, confirmation, selectivity assay for SENP inhibitor project, biochemical, single concentration; shares compounds with SENP7 inh; purified caspase-3, Z-DEVD-aminoluciferin luminescence, 60 min; inhibition, % at 12.5 µM; 6,200 tested, 60% active;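 active = mean inhibition above about 50%, limit read from the data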
Target sequence (P42574 28-227 limits assumed): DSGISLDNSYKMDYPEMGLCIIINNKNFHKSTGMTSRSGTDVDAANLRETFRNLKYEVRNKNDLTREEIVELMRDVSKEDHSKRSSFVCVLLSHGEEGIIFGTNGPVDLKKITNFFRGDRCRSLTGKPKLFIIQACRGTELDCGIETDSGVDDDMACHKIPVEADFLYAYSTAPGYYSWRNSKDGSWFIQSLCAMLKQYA
Luc interf: interferes with luciferase luminescence in SENP counter-screen | shares compounds with SENP7 inh | Pre-incubated SENP8/Z-RLRGG-aminoluciferin, luciferase luminescence interference | inhibition, % at 12.5 µM | 6,200 tested, 39% active | AID 488919;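 active = mean inhibition above about 50% when retested at one dose, limit read from the data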
A number is an active result; – = inactive; · = not tested or not shown. This is a sample that favours compounds with a hit; in the whole collection about 2.7% have one here.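 Rule for the calls, unless noted: active = mean inhibition above about 50% in the one-dose retest (limit read from the data); inactive = the rest.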

SMILES	SENP6 block	SENP8 block-1	HSP90 refold inh	SENP8 block-2	SENP7 inh	SENP8 conf	SENP6 confirm	SENP7 conf	Casp3 SENP sel	Luc interf
O=C(COc1cc(Cl)c(Cl)cc1Cl)Nc1ccncc1	–	–	–	–	–	·	·	·	·	·
COc1ccc(N=C2S/C(=C\c3cccs3)C(=O)N2CC(C)C)cc1	–	–	–	–	–	·	·	·	·	·
Cc1ccc(-c2cc(-c3cccs3)[nH]n2)c(O)c1	–	–	–	–	–	·	·	·	·	·
O=C(CCn1cccn1)Nc1ccc(-c2ccno2)cc1	–	–	–	–	–	·	·	·	·	·
COc1ccc(Cl)cc1N1C(=O)CC(N2CCN(S(=O)(=O)c3ccccc3F)CC2)C1=O (configuration not stated)	–	–	·	–	–	·	·	·	·	·
Cc1ccc(NS(=O)(=O)c2ccc(C(=O)N3CCCCCCC3)cc2)cc1	–	–	–	–	–	·	·	·	·	·
COc1ccc2cc(-c3ccn[nH]3)ccc2c1	66	–	–	–	59	–	53	84	–	64
CCC(COC)Oc1cc(NCc2ccccc2)c2ncn(C(C)C)c2c1 (configuration not stated)	83.7	–	·	76.8	73.1	–	71.1	–	–	–
COc1ccc(NC(=O)c2sc(NC(=O)COc3ccccc3)nc2C)cc1	68	–	–	59	–	–	54	96	82	–
CNC(=S)Nc1ccc(-c2nc3ccc(C)cc3s2)cc1	74	–	–	64	–	–	64	86	–	–
O=C(Nc1ccc(-c2nc3ccccc3o2)cc1)C1CCCO1 (configuration not stated)	94	–	–	80	91	91	92	100	93	–
CC(=O)/C=C(\C)Nc1ccc(-c2cnc(-c3ccccc3)o2)cc1	76	–	–	78	72	–	–	–	–	–
O=C(O)c1cccc(-c2ccc(/C=N/Nc3ccc([N+](=O)[O-])cc3)o2)c1	–	–	–	–	–	·	·	·	·	·
Oc1cccc(/C=N/Nc2cccc3cccnc23)c1	–	–	–	96	92	97	100	104	94	93
O=Cc1cn(-c2ccccc2)nc1-c1cccc([N+](=O)[O-])c1	·	–	·	·	·	·	·	·	·	·
COc1cc(/C=C2/CC/C(=C/c3ccc(O)c(OC)c3)C2=O)ccc1O	–	–	–	–	–	·	·	·	·	·
N#CCCCC#Cc1ccc2c(c1)COc1c3ccccc3nn1-2	93	–	·	90	89	51	96	66	68	–
CSc1nnc(NC(=O)c2ccc(S(=O)(=O)N(C)C)cc2)s1	–	–	–	–	51	–	–	–	–	–
Cc1ccc(C)c(N=Nc2nc3ccccc3n2C)c1	78.9	–	–	64.6	86.6	90.2	83.8	99.5	63.4	93.6
O=C1CC(=O)N(c2ccccc2)c2ccccc21	–	–	–	–	–	·	·	·	·	·
Cc1ccc2sc(-c3ccc(NC(=O)/C=C\C(=O)O)cc3)nc2c1	72	–	–	55	–	–	–	–	–	–
Cc1cccc2c1cnn2C(=O)Nc1cc(F)ccc1F	61	–	–	–	–	–	–	–	–	–
Cc1ccccc1Nc1cc2ccccc2c(=O)[nH]1	90.6	–	–	97.1	94.6	92.3	98.4	94.8	96.4	–
COc1cc(OC)cc(C(=O)Nc2ccc(Nc3ccccc3)cc2)c1	80	–	–	60	58	65	61	85	–	–
Cc1ccc(C(O)C(=O)c2ccco2)cc1 (configuration not stated)	–	–	·	–	75	–	–	–	–	–
SMILES	SENP6 block	SENP8 block-1	HSP90 refold inh	SENP8 block-2	SENP7 inh	SENP8 conf	SENP6 confirm	SENP7 conf	Casp3 SENP sel	Luc interf
O=C(CC(=O)N/N=C/c1ccc(O)cc1)N/N=C/c1ccc(O)cc1	–	–	–	–	–	·	·	·	·	·
O=C(CCSc1ccc(Cl)cc1)NN=C1CCCCCC1	–	–	–	–	–	·	·	·	·	·
CC(=S)/C=C1\Sc2ccccc2N1C	–	–	–	–	–	·	·	·	·	·
CC(=O)c1cccc(NC(=O)CCOc2ccccc2)c1	–	–	–	–	–	·	·	·	·	·
COCCCn1c(SCC(=O)c2ccccc2)nc2ccccc2c1=O	–	–	–	–	–	·	·	·	·	·
COc1ccccc1C(=O)Nc1ccc2c(c1)CCCN2C(=O)c1cccs1	54	–	–	–	55	66	64	84	65	58
CC(=O)Nc1ccc(-c2csc(Nc3ccccn3)n2)cc1	87	–	–	75	73	74	79	96	60	86
O=C(O)c1cccc(N/N=C/c2cc(Br)cc(Br)c2O)c1	77	–	–	74	–	–	90	95	–	77
O=[N+]([O-])c1ccc(N/N=C/c2cccc(O)c2)cc1	82	–	–	77	53	90	89	94	–	86
Oc1ccccc1CNc1ccc2c(c1)OCCO2	–	–	–	–	–	·	·	·	·	·
Nc1ccc2ncccc2c1	–	–	–	–	–	·	·	·	·	·
CC(C)(C)c1ccc(S(=O)(=O)N2CCN(CC(=O)N3CC(=O)Nc4ccccc43)CC2)cc1	–	–	·	–	–	·	·	·	·	·
COCCn1c(SCC(=O)NC(=O)NC2CCCC2)nc2ccccc2c1=O	–	–	·	–	–	·	·	·	·	·
CC1(C)Cc2nc3oc4c(=O)n(CC(=O)Nc5ccccc5)cnc4c3cc2CO1	–	–	–	–	–	·	·	·	·	·
CCC(C)C(=O)Nc1cc(OC)c(OC)cc1C(=O)O (configuration not stated)	–	–	–	–	–	·	·	·	·	·
CCN(CC)c1ccc(/C=N/NC(=O)c2ccoc2C)c(O)c1	98.0	–	–	94.1	100.5	96.2	97.7	103.4	–	–
O=C(Nc1ccc(-c2nc3cccnc3s2)cc1)C1CCCO1 (configuration not stated)	93	–	60	90	94	95	95	101	97	79
CN(C)C(CNc1ccc(S(C)(=O)=O)cc1[N+](=O)[O-])c1ccccc1 (configuration not stated)	65	–	–	–	–	–	–	–	–	–
FC(F)Oc1ccccc1/C=N/Nc1nc2ccccc2o1	–	–	–	–	–	·	·	·	·	·
Cc1cc(-n2nc3ccccc3n2)c(O)c([N+](=O)[O-])c1	–	–	–	–	–	·	·	·	·	·
CCCOC(=O)c1ccc(NC(=O)c2ccoc2C)cc1	95	–	–	89	93	94	95	101	92	66
